Results with a measured potency or affinity are listed apart.
What was measured:
Staphylococcus aureus = details: Concentration 32 ug.mL-1;; ASSAY_TEST Inhibition of Bacterial Growth; detection method Absorption (OD600); MEDIA CAMHB; plate type 384well; NBS; CORNING #3640; time 18 hr
Escherichia coli = details: Concentration 32 ug.mL-1;; ASSAY_TEST Inhibition of Bacterial Growth; detection method Absorption (OD600); MEDIA CAMHB; plate type 384well; NBS; CORNING #3640; time 18 hr

| Compound | Inhibition (Staphylococcus aureus) | Inhibition (Escherichia coli) |
| --- | --- | --- |
| Cc1cccc(NC(=O)Cn2nc3nc(N4CCCCCC4)ccn3c2=O)c1C | 7.24% | -2.03% |
| Cc1ccc(C)c(NC(=O)Cn2nc3ccc(-c4ccccc4)nn3c2=O)c1 | -0.8% | -9.05% |
| COc1ccc(NC(=O)Cn2nc3c4cc(-c5ccc(C)cc5)nn4ccn3c2=O)c(OC)c1 | 1.08% | -1.29% |
| COc1cccc(-n2ccn3c(SCc4c(F)cccc4Cl)nnc3c2=O)c1 | 2.96% | -9.46% |
| COc1ccc(NC(=O)Cn2nc3nc(Nc4ccc(F)cc4)ccn3c2=O)cc1F | -2.83% | -10.06% |
| COc1ccc(NC(=O)CSc2nnc3c(=O)n(-c4ccccc4)ccn23)cc1 | -4.77% | -6.17% |
| Cc1cc(Nc2ccc(F)cc2)nc2nn(CCc3ccccc3)c(=O)n12 | 4.62% | -5.44% |
| Cc1ccc(-c2cc3c4nnc(CCC(=O)N5CCN(c6ccccc6F)CC5)n4ccn3n2)cc1C | -1.08% | -5.39% |
| CC(C)Sc1ccc2nn(CC(=O)Nc3ccccc3F)c(=O)n2n1 | -5.65% | 3.66% |
| O=C(Cn1nc2ccc(SC3CCCCC3)nn2c1=O)Nc1ccc(F)c(F)c1 | -4.22% | -6.38% |
